MCF10A rerep = A quantitative high throughput screen for small molecules that induce DNA re-replication in MCF 10a normal breast cells; MCF 10A DNA re-replication, Hoechst nuclear intensity, 48 h; hit rate 2.9% among 350,000; Potency, µM (titrated, usually from 46.1 µM), actives largely listed as activators; also: nearly all actives have a fitted effect of over 50% in size
KB-3-1 cytotox = qHTS assay for MDR1-selective chemotherapeutics: Primary screen using the parental adenocarcinoma cell KB-3-1. KB-3-1 viability, CellTiter-Glo ATP luminescence, 72 h. Potency, µM (top dose mostly 46.1 µM), usual class: cytotoxic. hit rate 1.4% among 400,000. AID 1347075, 2019; also: nearly all actives have a fitted effect of over 60% in size
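72 h, 37 °C compound treatment of KB-3-1 parental cells; CellTiter-Glo added, 10 min, luminescence read. Data corrected against DMSO-only plates and normalized before curve fitting.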
KB-V1 cytotox = qHTS assay for MDR1-selective chemotherapeutics: Primary screen using the drug-selected MDR subline cells KB-V1; KB-V1 MDR cells viability, CellTiter-Glo, 72 h; Potency, µM (top dose mostly 46.1 µM), most hits filed as cytotoxic; hit rate 3.4% among 400,000; AID 1347076, 2019; also: nearly all actives have a fitted effect of over 60% in size
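Cytotoxicity toward P-gp-expressing KB-V1 cells was determined as loss of CellTiter-Glo luminescence after 72 h at 37 degrees C. Compounds were tested in quantitative HTS format across a concentration range, with curves fitted to normalized data.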
HT1080-NT tox = qHTS for induction of synthetic lethality in tumor cells producing 2HG: qHTS for the HT-1080-NT fibrosarcoma cell line; hit rate 1.6% among 360,000; Potency, µM (doses to about 46.1 µM), hits mostly cytotoxic; AID 686970, 2013; HT-1080-NT fibrosarcoma viability, CellTiter-Glo ATP luminescence, 48 h;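 also: NT is the 2HG producing partner of a matched IDH1 knockdown line; nearly all actives have a fitted effect of over 55% in size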
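Read-out is CellTiter-Glo luminescence after 10 minutes at room temperature, following 48 hours' compound treatment of HT-1080-NT cells (750 cells/well, RPMI, 5% FBS, 37 degrees C).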
HT1080 IDH1KD tx = qHTS for induction of synthetic lethality in tumor cells producing 2HG: qHTS for the HT-1080-IDH1KD cell line; HT-1080 IDH1 knockdown viability, ATP luminescence, 48 h; Potency, µM (titrated, usually from 46.1 µM), most hits filed as cytotoxic; hit rate 2% among 360,000; AID 686971, 2013
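IDH1KD HT-1080 cells, 750/well, RPMI + 5% FBS; compound pinned after 2 h settling; 48 h, 37 °C; CellTiter-Glo luminescence; % activity normalised to DMSO and no-cell wells; curves fitted, classed by r2 and efficacy.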
SW480 rerep = A quantitative high throughput screen for small molecules that induce DNA re-replication in SW480 colon adenocarcinoma cells. SW480 DNA re-replication, Hoechst DNA content imaging, 48 h. Potency, µM (series often up to 46.1 µM), hits mostly activators. hit rate 1.8% among 340,000. AID 624297, 2012; also: nearly all actives have a fitted effect of over 55% in size
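Readout is total intensity of Hoechst-stained nuclei, excited at 405 nm and collected at 500-530 nm. Compound treatment lasted 48 hr at 37 C in 5% CO2 before staining.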
A number is an active result; - = inactive; ? = inconclusive; . = no result given. Rows were chosen to be rich in hits. Some 8% of all compounds tested hit in one or more screens of this group. Calls follow the shape of the dose curve; as a rule, active = well fitted curve in the direction sought with a large enough effect; inconclusive = small, poorly fitted or top-dose-only effect, or another doubt; inactive = no such curve, though single readings can be large; an effect the other way counts as inactive or inconclusive.

SMILES | MCF10A rerep | KB-3-1 cytotox | KB-V1 cytotox | HT1080-NT tox | HT1080 IDH1KD tx | SW480 rerep
CC(=O)c1cccc(-c2ccnc3c2CC(C(=O)Nc2ccccc2)O3)c1 (stereo not given) | . | - | 21µM | - | - | .
CCOC(=O)CN(C(=O)COc1nc(-c2ccccc2)cc(C)c1C#N)c1ccccc1C | - | 3.66µM | - | - | - | ?
O=C(Nc1ccccc1)c1ccccc1Oc1ccc(C(F)(F)F)cc1[N+](=O)[O-] | - | ? | ? | - | - | -
Cc1ccc2nc(C)cc(Nc3ccc([N+](=O)[O-])cc3)c2c1 | 2.91µM | ? | - | - | ? | 9.2µM
Cc1ccccc1Nc1c(-c2ccc(O)cc2)nc2c(C)cccn12 | . | - | - | . | . | .
CCCn1c(N)c(Sc2ccccc2)c(=O)n(CCC)c1=O | - | - | 13µM | - | - | -
c1ccc(-c2nc(N3CCCC3)nc3ccccc23)cc1 | 23.1µM | - | - | - | - | 18.4µM
O=C1CC(N(CCc2ccccc2)C(=S)Nc2ccccc2)C(=O)N1c1ccc(Br)cc1 (stereo not given) | ? | ? | ? | 16µM | ? | ?
COc1ccc(NC(=O)C2CCCCN2S(=O)(=O)c2ccc(F)cc2)cc1 (stereo not given) | - | - | - | - | ? | -
CCN(CC)c1nc(-c2ccccc2Cl)c2cc(Br)ccc2n1 | . | - | - | . | . | .
CCOC(=O)[C@]12CCC=C1N(Cc1cccc3ccccc13)C(=O)[C@H](CC(=O)NCCc1ccccc1OC)C2 | . | ? | 15µM | - | - | .
C[C@@]12C(C[C@H](O)[C@@]34C[C@@H](CCC13)[C@@H](CO)C4=O)[C@](C)(C(=O)O)CC[C@@H]2O (stereo not given in full) | . | - | - | 29.1µM | ? | .
CC(NC(=O)c1ccc(NC(=O)CC2SC(N3CCCC3)=NC2=O)cc1)c1ccc(S(N)(=O)=O)cc1 (stereo not given) | - | - | - | - | - | -
CCc1ccc2nc(N(CCCN(C)C)C(=O)c3ccc(S(=O)(=O)N4CCCC4)cc3)sc2c1 | ? | - | - | - | - | ?
CN(C)S(=O)(=O)c1cccc(NC(=S)Nc2cccc3cnccc23)c1 | 21µM | ? | - | - | - | ?
O=C(COC(=O)c1ccc(Cl)cc1[N+](=O)[O-])NNC(=O)c1cccs1 | - | - | - | - | - | -
O=C(C(Sc1ccccc1)c1ccccc1)N1CCOCC1 (stereo not given) | - | - | 18.4µM | - | - | ?
COC1=C(OC)C(=O)C(Sc2ccc3ccccc3c2)=CC1=O | 5.8µM | ? | 2.6µM | ? | 16µM | 18µM
N#C/C(=C\c1c(Cl)cccc1Cl)c1nc2ccccc2o1 | ? | - | - | - | ? | -
COc1cc(-c2nn3c(Cc4ccccc4)nnc3s2)cc(OC)c1OC | - | - | - | - | - | -
COC(=O)C1C2OC(C(Br)C2Br)C1C(=O)OC (stereo not given) | . | - | - | - | - | .
Cc1ccnc(NC(c2ccccc2F)c2ccc3cccnc3c2O)c1 (stereo not given) | . | ? | - | . | . | .
O=C(N/N=C/c1cccc(Oc2ccccc2)c1)c1cccc(O)c1 | ? | ? | - | ? | 21µM | ?
O=C(CSc1nc2ccccc2c(=O)n1NC(=O)Cc1ccccc1)NCc1ccccc1 | - | - | - | - | - | -
O=C1[C@H](Cc2ccccc2)NCC=CC[C@H](c2ccc(Cl)cc2)N1Cc1ccc(Cl)cc1 | - | ? | ? | ? | ? | -
SMILES | MCF10A rerep | KB-3-1 cytotox | KB-V1 cytotox | HT1080-NT tox | HT1080 IDH1KD tx | SW480 rerep
Clc1ccc(Oc2ncnc3oc(-c4ccccc4)cc23)cc1 | 5.8µM | - | - | - | - | -
COc1cc(/C=N/NC(=O)C(=O)/C=C2\NC3(CCCC3)Cc3ccccc32)ccc1O | - | - | ? | - | - | -
CCCCCCSc1cccc(-c2nc3ccc(C)cn3c2NCc2ccccc2)c1 | ? | - | - | ? | - | -
CN(C)c1ccc(/C=C2\CCCc3c2nc2ccccc2c3C(=O)O)cc1 | 18µM | - | - | - | - | -
S=c1[nH]nc(-c2cc(-c3ccccc3)n[nH]2)n1/N=C/c1cccc(Cl)c1 | 23.1µM | - | - | - | - | ?
NC(=S)N/N=C/c1ccccc1OCCSc1ccc(Cl)cc1 | 21µM | ? | ? | ? | ? | ?
Cc1ccc(Cl)cc1N1CCN(C(=O)Cn2ncc3c([nH]c4ccccc43)c2=O)CC1 | . | - | ? | . | . | .
CCc1nc2ccc(C(=O)NC3CCN(C)CC3)cn2c1N(C)CCC(C)C | . | - | - | 16µM | ? | .
O=C(/C=C/c1cccc([N+](=O)[O-])c1)n1cnc2ccccc21 | 3.66µM | ? | ? | ? | 2.59µM | 5.8µM
CC(=O)Oc1ccccc1Cn1c(C)c(C(=O)NCc2cccc([N+](=O)[O-])c2)sc1=O | . | - | 18µM | - | - | .
CCN(CC)c1ccc([N+](=O)[O-])cc1C(=O)N1CCOCC1 | - | - | - | - | - | -
CC(=O)NNC(=O)c1nc(-c2ccccc2)c(C)o1 | - | - | - | - | - | -
CC(C)(C)NC(=O)NC(=O)CN1CCN(c2ccc(O)cc2)CC1 | - | 21µM | ? | - | - | -
COc1cccc(C2=NOC(C(=O)NCc3cccnc3)C2)c1 (stereo not given) | - | - | - | - | - | -
CCOC(=O)c1c(C)n(-c2ccc(OC)cc2)c2ccc(O)c(CN(C)C)c12 | - | ? | ? | ? | 21µM | ?
NS(=O)(=O)c1ccc(S(=O)(=O)N2CCN(c3nc(-c4ccccc4)nc4ccccc34)CC2)cc1 | . | . | . | - | - | .
O=C(CSc1nc2ccccc2n1Cc1cccc(F)c1)NCc1ccccc1 | . | - | - | . | . | .
CCOc1ccc(NCc2nc3ccccc3n2CCOc2ccccc2)cc1 | ? | ? | ? | - | ? | ?
O=[N+]([O-])c1ccc(Oc2cccc(Br)c2)c2ccncc12 | ? | ? | ? | 20.6µM | ? | ?
CCOC(=O)c1ccc(S(=O)(=O)N2CCN(c3nc(-c4cccs4)nc4ccccc34)CC2)cc1 | . | - | - | . | . | .
O=S1(=O)c2ccccc2N(Cc2cccc(C(F)(F)F)c2)c2ccccc21 | . | ? | - | . | . | .
COC(=O)c1ccc(/C=C(\C#N)c2nc3ccccc3s2)cc1 | ? | - | - | - | - | -
COc1cccc(N2CC(O)=C(c3nc4ccccc4c(=O)[nH]3)C2=N)c1 | - | 4.6µM | ? | 1.3µM | ? | -

Source: PubChem BioAssay
